Test results as given in PubChem BioAssay AID463173 (ICCB-Longwood Screening Facility, Harvard Medical School, 2010).
Out of some 52,000 compounds screened, about 1,700 (3.3%) were called active. Many of the other results were omitted from the sample, so actives are more common in it than they were. Unmarked numbers belong to inactive results. No stated cut-off is given here; in the data, active means survival mostly below about 52% (no sharp cut-off); inactive means mostly above about 56%.

Each compound was assayed on Wild type (assay: growth inhibition of S. aureus wild type versus tarO mutant, primary screen, teichoic acid synthesis inhibitors, RN4220, OD600 (AID 463173)). Conditions: S. aureus RN4220 wild type/DeltatarO growth, OD600, 18 h, hits give low values, screened at 18.75 µg/mL (by protocol).

Structure (SMILES) | survival
CCOC(=O)c1cc(S(=O)(=O)Nc2cc(F)ccc2C)[nH]n1 | 75%
CCN(C(=O)c1cc2c(s1)-c1c(C)cccc1OC2)c1ccccc1F | 96%
COc1ccccc1NC(=O)C1=C(C)Nc2c(C(=O)Nc3cccc(C)c3)cnn2C1c1ccccc1C (stereo not drawn) | 69%
Cc1ccc(S(=O)Cc2nc(-c3ccc(C(=O)NCc4cccc(C)c4)cc3)oc2C)cc1 (stereo not drawn) | 99%
Cc1cccc(-c2nc(CSCC(=O)NCCc3ccc(Cl)cc3)c(C)o2)c1 | -3% (active)
CC1=C(c2ccc(C)cc2)S(=O)(=O)N(Cc2ccc(C(=O)Nc3ccccc3C)cc2)C1=O | 78%
CCOc1ccc(NC(=O)CSc2nnc3c(C)cc4ccccc4n23)cc1 | 132%
CCc1nc2ccccc2n1CCCCOc1ccc(C)cc1 | 1% (active)
Cc1ccc(-c2cn3c(n2)sc2cc(C(=O)NCCCN4CCCCC4)ccc23)cc1 | -1% (active)
CCN(C(=O)CSc1nc2ccccc2n1CC(=O)Nc1cccc(C#N)c1)c1ccccc1 | 124%
O=C(OCc1cc(=O)n2nc(C3CC3)sc2n1)c1ccc(NC(=O)c2ccccc2Cl)cc1 | 99%
CC(C)c1ccc(C(=O)CC2(O)C(=O)N(CCc3ccccc3)c3ccc(Cl)cc32)cc1 (stereo not drawn) | 33%
CCC(=O)N1CCc2cc(S(=O)(=O)CCC(=O)N3CCN(c4ccccc4Cl)CC3)ccc21 | 78%
Cc1cccc(-c2nc(CCNC(=O)Cc3ccc(F)cc3)cs2)c1 | 14% (active)
CCCc1noc(-c2ccc(NCc3ccccc3OC)c([N+](=O)[O-])c2)n1 | 79%
O=C(Cn1cc(S(=O)(=O)N2CCN(c3ccccc3F)CC2)c2ccccc2c1=O)Nc1ccc(F)cc1Cl | 129%
O=C(COc1ccccc1)Nc1c(C(=O)N2CCN(c3ccc(F)cc3)CC2)oc2ccccc12 | 74%
CCC(Sc1ccc2nnc(CCNS(=O)(=O)c3ccc(OC)cc3)n2n1)C(=O)OC (stereo not drawn) | 84%
COc1ccc(N2CCN(c3ccc(-c4nc(-c5cccc(C)c5)no4)cc3[N+](=O)[O-])CC2)cc1 | 89%
Cc1ccc(C)c(N2CCN(C(=O)C3CCC(CNS(=O)(=O)c4ccc(Br)s4)CC3)CC2)c1 (stereo not drawn) | 76%

Structure (SMILES) | survival
N#Cc1ccc(OC(=O)c2cc(-c3ccc4c(c3)OCCO4)on2)cc1 | 117%
COc1ccc2c(c1)-c1nc(NC(=O)c3cccc(Br)c3)sc1CC2 | 54%
CCCCCOc1ccc(/C=C/C(=O)Nc2sc(C(C)=O)c(C)c2C(=O)OCC)cc1OC | 76%
O=C(NCc1ccccc1)C(=O)NCC(c1ccco1)S(=O)(=O)c1cccs1 (stereo not drawn) | 70%
COc1ccccc1NC(=O)c1ccc(C)o1 | 104%
CC(C)=NNC(=O)c1nnn(-c2nonc2N)c1CN1CCOCC1 | 108%
O=C(Cn1cnc(S(=O)(=O)N2CCCC2)c1)Nc1ccc(OC(F)(F)F)cc1 | 84%
Cc1cc(C(=O)Nc2ccc(C(C)C)cc2)c2c(C)nn(-c3ccccc3)c2n1 | 80%
COc1ccc(-n2c(SCC(=O)NCc3ccco3)nc3c([nH]c4ccccc43)c2=O)cc1 | 75%
CCOCCCn1c(=N)c(S(=O)(=O)c2ccc(C)cc2)cc2c(=O)n3cccc(C)c3nc21 | 77%
CCOc1ccc(N2CC(NC(=O)CCc3ccccc3)CC2=O)cc1 (stereo not drawn) | 78%
COc1ccc(-c2nc(C)c(CCNC(=O)c3cc(OC)c(OC)c(OC)c3)s2)cc1OC | 57%
Cc1nc2nc(SCC(=O)Nc3ccccc3Cl)nn2c(C)c1Cc1ccccc1 | -3% (active)
CCC(C(=O)Nc1ccccc1OC)n1c(C(=O)OC)cc2sc(Cl)cc21 (stereo not drawn) | 0% (active)
COc1ccc(CCNC(=O)c2ccc3c(c2)nc2n3CCCCC2)cc1OC | 84%
CC1=C(c2ccc(C)cc2)S(=O)(=O)N(Cc2ccc(C(=O)Nc3ccc(F)cc3C)cc2)C1=O | 135%
COc1ccc(NC(=O)C(CC(C)C)NC(=O)C2CCCCC2)c(OC)c1 (stereo not drawn) | 63%
O=C(NCCc1ccccc1)C1COc2ccccc2C1 (stereo not drawn) | 10% (active)
CCn1c(SCc2ccccc2)nnc1C1CCCCC1 | 106%
Cc1ccccc1Cn1c(CCCNC(=O)C2CCCCC2)nc2ccccc21 | 101%

Structure (SMILES) | survival
COc1ccc(-c2noc(N3CCN(c4cccc(Cl)c4)CC3)n2)cc1OC | 73%
COc1cc2nc(NC(=O)c3ccc(S(=O)(=O)N4CCOCC4)cc3)sc2cc1OC | 79%
COc1ccc(NC(=O)CSc2nc(-c3ccc(OC)cc3)[nH]c2-c2ccc(OC)cc2)cc1 | 76%
CC1Cc2ccccc2N1S(=O)(=O)c1nnc(NC(=O)c2ccccc2)s1 (stereo not drawn) | 18%
CCOc1ccc(CCNC(=O)c2cc3c(s2)-c2ccccc2OC3)cc1OCC | 90%
CCn1c2ccccc2c2cc(CN3CCN(Cc4cccc(Cl)c4)CC3)ccc21 | 0% (active)
Cc1cc(C)cc(-n2c(SCC(=O)N3CCc4ccccc43)nc3c([nH]c4ccccc43)c2=O)c1 | 14% (active)
O=C(NCCc1ccccc1Cl)C1CCN(c2nc3ccccc3nc2C(F)(F)F)CC1 | 10% (active)
CCOc1ccccc1NC(=O)CN1C=NS(=O)(=O)c2ccccc21 | 59%
Cc1cccc(-c2cc3nc(-c4ccccc4)cc(=O)n3[nH]2)c1 | 93%
COc1ccc(-c2n[nH]c3c2C(c2ccc(Cl)cc2Cl)NC3=O)cc1 (stereo not drawn) | 0% (active)
CCOC(=O)C1CCN(c2cc(C)nc3c(-c4ccccc4OC)c(C)nn23)CC1 | 82%
CC1=C(C(=O)Nc2ccccc2)C(c2cccn2C)n2ncnc2N1 (stereo not drawn) | 76%
CC(C)OCCCNC(=O)C(=O)Nc1ccc2nc3n(c(=O)c2c1)CCCCC3 | 99%
CCC(C)NC(=O)c1ccc2c(c1)N(Cc1ccccc1)C(=O)c1ccccc1S2(=O)=O (stereo not drawn) | 85%
CCC(Oc1ccc(F)cc1)C(=O)Nc1nc2c(s1)CCCC2 (stereo not drawn) | 76%
CCOc1ccc(NC(=O)C(=O)NCCc2sc(-c3ccc(C)cc3)nc2C)cc1 | 55%
O=C(Cn1c(SCc2ccc(F)cc2)nc2cccnc21)Nc1ccccc1F | 75%
